Assay results from paper PMC9838217, “Structure of SALL4 zinc finger domain reveals link between AT-rich DNA binding and Okihiro syndrome”.
Positions count from the first letter of the chain named.

Key:
Assay in all cases: HT-SELEX; high values mean tight binding
Conditions in all cases: protein: recombinant; vector His6-GST; dsDNA, one strand shown
SALL4 ZFC4 WT (HT-SELEX) = molecular target: T1, SALL4 ZFC4 WT (HT-SELEX) (Mus musculus, UniProt Q8BX22 870-940)
T1 sequence: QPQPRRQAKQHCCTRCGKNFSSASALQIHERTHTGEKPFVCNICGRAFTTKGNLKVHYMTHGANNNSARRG
Procedure, shortened: (§1)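 Up to 6 cycles of selection were run in triplicate. In each, purified recombinant mouse SALL4 zinc finger cluster 4 (residues 870–940, 1 µg) was incubated with library DNA (1.5 µg first cycle, 200 ng later) in 100 µl of 10 mM Tris–HCl pH 7.5, 50 mM NaCl, poly(dI-dC), DTT for 10 min at room temperature, then complexes were captured on Ni2+ beads, washed and PCR-amplified; final pools were MiSeq-sequenced and scanned for 6-mers. Binding signal is each canonical k-mer's read fraction as fold change versus the initial random library.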

[1] = molecular target: T2, SALL4 ZFC4 R900W (HT-SELEX) (Mus musculus, UniProt Q8BX22 870-940, R900W)
T2 sequence: T1 sequence with R31W
Procedure, shortened: as §1

[2] = molecular target: T3, SALL4 ZFC4 G921D (HT-SELEX) (Mus musculus, UniProt Q8BX22 870-940, G921D)
T3 sequence: T1 sequence with G52D
Procedure, shortened: as §1

| Sequence | binding signal (SALL4 ZFC4 WT (HT-SELEX)) | binding signal [1] | binding signal [2] |
| --- | --- | --- | --- |
| ATCCGA | 0.684 ± 0.0383 fold-change vs cycle 0 | 0.781 ± 0.0221 fold-change vs cycle 0 | 0.89 ± 0.0142 fold-change vs cycle 0 |
| CGGAAG | 0.465 ± 0.0113 fold-change vs cycle 0 | 0.58 ± 0.0281 fold-change vs cycle 0 | 0.707 ± 0.0759 fold-change vs cycle 0 |
| ATGCCA | 0.517 ± 0.0281 fold-change vs cycle 0 | 0.565 ± 0.0177 fold-change vs cycle 0 | 0.695 ± 0.0326 fold-change vs cycle 0 |
| CAGACA | 0.66 ± 0.0364 fold-change vs cycle 0 | 0.798 ± 0.012 fold-change vs cycle 0 | 0.862 ± 0.0574 fold-change vs cycle 0 |
| TAAGGA | 1.59 ± 0.0522 fold-change vs cycle 0 | 1.71 ± 0.0756 fold-change vs cycle 0 | 1.54 ± 0.114 fold-change vs cycle 0 |
| TCCCGA | 0.394 ± 0.0144 fold-change vs cycle 0 | 0.445 ± 0.019 fold-change vs cycle 0 | 0.562 ± 0.0681 fold-change vs cycle 0 |
| TATGCA | 1.19 ± 0.0704 fold-change vs cycle 0 | 1.16 ± 0.0312 fold-change vs cycle 0 | 1.15 ± 0.0173 fold-change vs cycle 0 |
| ACACTC | 0.798 ± 0.0206 fold-change vs cycle 0 | 0.908 ± 0.0437 fold-change vs cycle 0 | 0.948 ± 0.0215 fold-change vs cycle 0 |
| CGGAAA | 0.548 ± 0.0301 fold-change vs cycle 0 | 0.591 ± 0.00691 fold-change vs cycle 0 | 0.694 ± 0.0765 fold-change vs cycle 0 |
| CTGTTA | 1.37 ± 0.0494 fold-change vs cycle 0 | 1.47 ± 0.0717 fold-change vs cycle 0 | 1.39 ± 0.112 fold-change vs cycle 0 |
| GATATC | 1.46 ± 0.0542 fold-change vs cycle 0 | 1.45 ± 0.075 fold-change vs cycle 0 | 1.39 ± 0.0375 fold-change vs cycle 0 |
| AGAGCT | 0.658 ± 0.0205 fold-change vs cycle 0 | 0.784 ± 0.026 fold-change vs cycle 0 | 0.8909 ± 0.00859 fold-change vs cycle 0 |
| AAACTG | 1.1 ± 0.0398 fold-change vs cycle 0 | 1.2 ± 0.0458 fold-change vs cycle 0 | 1.17 ± 0.0583 fold-change vs cycle 0 |
| GATGCA | 0.68 ± 0.0339 fold-change vs cycle 0 | 0.75 ± 0.0294 fold-change vs cycle 0 | 0.848 ± 0.0393 fold-change vs cycle 0 |
| ATCTGG | 0.78 ± 0.0274 fold-change vs cycle 0 | 0.839 ± 0.0522 fold-change vs cycle 0 | 0.901 ± 0.0524 fold-change vs cycle 0 |
| TCTAGA | 1.32 ± 0.134 fold-change vs cycle 0 | 1.49 ± 0.119 fold-change vs cycle 0 | 1.41 ± 0.147 fold-change vs cycle 0 |
| CTTTAC | 1.34 ± 0.0196 fold-change vs cycle 0 | 1.5 ± 0.0474 fold-change vs cycle 0 | 1.36 ± 0.0809 fold-change vs cycle 0 |
| CTTTTC | 1.14 ± 0.0195 fold-change vs cycle 0 | 1.29 ± 0.0412 fold-change vs cycle 0 | 1.218 ± 0.00999 fold-change vs cycle 0 |
| ATAGAC | 1.2 ± 0.024 fold-change vs cycle 0 | 1.29 ± 0.0416 fold-change vs cycle 0 | 1.3 ± 0.09 fold-change vs cycle 0 |
| CCCTAA | 0.849 ± 0.0207 fold-change vs cycle 0 | 0.947 ± 0.00994 fold-change vs cycle 0 | 0.952 ± 0.0492 fold-change vs cycle 0 |

| Sequence | binding signal (SALL4 ZFC4 WT (HT-SELEX)) | binding signal [1] | binding signal [2] |
| --- | --- | --- | --- |
| AACCTT | 1.35 ± 0.0624 fold-change vs cycle 0 | 1.5 ± 0.0445 fold-change vs cycle 0 | 1.39 ± 0.0775 fold-change vs cycle 0 |
| ACGTGA | 0.774 ± 0.0226 fold-change vs cycle 0 | 0.876 ± 0.021 fold-change vs cycle 0 | 0.931 ± 0.0233 fold-change vs cycle 0 |
| ATACTC | 1.45 ± 0.0421 fold-change vs cycle 0 | 1.5 ± 0.0712 fold-change vs cycle 0 | 1.44 ± 0.097 fold-change vs cycle 0 |
| ATAGAG | 1.4 ± 0.0362 fold-change vs cycle 0 | 1.43 ± 0.0403 fold-change vs cycle 0 | 1.38 ± 0.0574 fold-change vs cycle 0 |
| ACTGCA | 0.647 ± 0.0528 fold-change vs cycle 0 | 0.7299 ± 0.00625 fold-change vs cycle 0 | 0.797 ± 0.0181 fold-change vs cycle 0 |
| CCTTTC | 0.765 ± 0.031 fold-change vs cycle 0 | 0.942 ± 0.0414 fold-change vs cycle 0 | 0.934 ± 0.0409 fold-change vs cycle 0 |
| ACAATA | 2.09 ± 0.146 fold-change vs cycle 0 | 1.92 ± 0.0865 fold-change vs cycle 0 | 1.71 ± 0.156 fold-change vs cycle 0 |
| AGAACG | 0.692 ± 0.0289 fold-change vs cycle 0 | 0.817 ± 0.046 fold-change vs cycle 0 | 0.844 ± 0.0513 fold-change vs cycle 0 |
| ACACAC | 0.701 ± 0.0589 fold-change vs cycle 0 | 0.815 ± 0.0148 fold-change vs cycle 0 | 0.903 ± 0.0448 fold-change vs cycle 0 |
| ACAAGA | 1.29 ± 0.0493 fold-change vs cycle 0 | 1.52 ± 0.0767 fold-change vs cycle 0 | 1.39 ± 0.105 fold-change vs cycle 0 |
| TAAACA | 1.9 ± 0.127 fold-change vs cycle 0 | 1.91 ± 0.125 fold-change vs cycle 0 | 1.73 ± 0.187 fold-change vs cycle 0 |
| ACCGTA | 0.728 ± 0.0197 fold-change vs cycle 0 | 0.818 ± 0.0316 fold-change vs cycle 0 | 0.868 ± 0.0103 fold-change vs cycle 0 |
| TAGCGA | 0.54 ± 0.0286 fold-change vs cycle 0 | 0.613 ± 0.0291 fold-change vs cycle 0 | 0.72 ± 0.0193 fold-change vs cycle 0 |
| AATGAT | 2.25 ± 0.203 fold-change vs cycle 0 | 2.15 ± 0.135 fold-change vs cycle 0 | 1.94 ± 0.238 fold-change vs cycle 0 |
| CACCGA | 0.338 ± 0.00929 fold-change vs cycle 0 | 0.392 ± 0.0114 fold-change vs cycle 0 | 0.523 ± 0.056 fold-change vs cycle 0 |
| GGTGTA | 0.751 ± 0.0241 fold-change vs cycle 0 | 0.855 ± 0.0293 fold-change vs cycle 0 | 0.889 ± 0.0301 fold-change vs cycle 0 |
| AAGTCA | 1.3 ± 0.0493 fold-change vs cycle 0 | 1.46 ± 0.0531 fold-change vs cycle 0 | 1.35 ± 0.0928 fold-change vs cycle 0 |
| AGTGAC | 0.776 ± 0.012 fold-change vs cycle 0 | 0.91 ± 0.0317 fold-change vs cycle 0 | 0.973 ± 0.0424 fold-change vs cycle 0 |
| AAAATA | 3.77 ± 0.346 fold-change vs cycle 0 | 2.25 ± 0.159 fold-change vs cycle 0 | 1.96 ± 0.218 fold-change vs cycle 0 |
| CAATCG | 0.623 ± 0.00929 fold-change vs cycle 0 | 0.726 ± 0.0311 fold-change vs cycle 0 | 0.821 ± 0.0438 fold-change vs cycle 0 |

| Sequence | binding signal (SALL4 ZFC4 WT (HT-SELEX)) | binding signal [1] | binding signal [2] |
| --- | --- | --- | --- |
| ATCTAG | 1.35 ± 0.0842 fold-change vs cycle 0 | 1.48 ± 0.0373 fold-change vs cycle 0 | 1.41 ± 0.108 fold-change vs cycle 0 |
| CGGAAC | 0.339 ± 0.0284 fold-change vs cycle 0 | 0.417 ± 0.0399 fold-change vs cycle 0 | 0.524 ± 0.0677 fold-change vs cycle 0 |
| ATAATG | 2.28 ± 0.148 fold-change vs cycle 0 | 2.02 ± 0.123 fold-change vs cycle 0 | 1.81 ± 0.182 fold-change vs cycle 0 |
| ATCAAC | 1.34 ± 0.0602 fold-change vs cycle 0 | 1.45 ± 0.0864 fold-change vs cycle 0 | 1.42 ± 0.0753 fold-change vs cycle 0 |
| ATAAAT | 4.06 ± 0.373 fold-change vs cycle 0 | 2.56 ± 0.158 fold-change vs cycle 0 | 2.19 ± 0.239 fold-change vs cycle 0 |
| ACTCCT | 1.01 ± 0.0205 fold-change vs cycle 0 | 1.15 ± 0.052 fold-change vs cycle 0 | 1.144 ± 0.00693 fold-change vs cycle 0 |
| GAAGGA | 0.959 ± 0.0373 fold-change vs cycle 0 | 1.11 ± 0.0789 fold-change vs cycle 0 | 1.08 ± 0.0796 fold-change vs cycle 0 |
| AATCCC | 0.882 ± 0.0212 fold-change vs cycle 0 | 0.932 ± 0.0228 fold-change vs cycle 0 | 0.963 ± 0.0176 fold-change vs cycle 0 |
| AGTCCA | 0.746 ± 0.0239 fold-change vs cycle 0 | 0.878 ± 0.0374 fold-change vs cycle 0 | 0.929 ± 0.0398 fold-change vs cycle 0 |
| ATACAG | 1.33 ± 0.0931 fold-change vs cycle 0 | 1.41 ± 0.0818 fold-change vs cycle 0 | 1.36 ± 0.0886 fold-change vs cycle 0 |
| AAGAGG | 0.855 ± 0.0331 fold-change vs cycle 0 | 1.01 ± 0.0625 fold-change vs cycle 0 | 0.999 ± 0.0313 fold-change vs cycle 0 |
| ATTCCC | 0.877 ± 0.0328 fold-change vs cycle 0 | 0.943 ± 0.055 fold-change vs cycle 0 | 0.984 ± 0.0201 fold-change vs cycle 0 |
| ATCAGG | 0.876 ± 0.0408 fold-change vs cycle 0 | 0.991 ± 0.0415 fold-change vs cycle 0 | 1 ± 0.0437 fold-change vs cycle 0 |
| ACTTCC | 0.854 ± 0.0494 fold-change vs cycle 0 | 1.02 ± 0.0553 fold-change vs cycle 0 | 1.03 ± 0.0487 fold-change vs cycle 0 |
| ACCGAT | 0.687 ± 0.0287 fold-change vs cycle 0 | 0.745 ± 0.0142 fold-change vs cycle 0 | 0.862 ± 0.0275 fold-change vs cycle 0 |
| AAAACC | 0.956 ± 0.0539 fold-change vs cycle 0 | 1.05 ± 0.0465 fold-change vs cycle 0 | 1.1 ± 0.0332 fold-change vs cycle 0 |
| CCCTCA | 0.502 ± 0.0184 fold-change vs cycle 0 | 0.579 ± 0.0163 fold-change vs cycle 0 | 0.665 ± 0.0275 fold-change vs cycle 0 |
| TGCACA | 0.529 ± 0.0293 fold-change vs cycle 0 | 0.586 ± 0.0273 fold-change vs cycle 0 | 0.698 ± 0.0457 fold-change vs cycle 0 |
| CGGAGA | 0.359 ± 0.025 fold-change vs cycle 0 | 0.45 ± 0.0336 fold-change vs cycle 0 | 0.543 ± 0.0379 fold-change vs cycle 0 |
| CAAGAC | 0.74 ± 0.0108 fold-change vs cycle 0 | 0.856 ± 0.0182 fold-change vs cycle 0 | 0.905 ± 0.036 fold-change vs cycle 0 |
